Test results published in PubChem BioAssay AID1159580 (chemical genetic matrix, 2015).
Several values for one entry are separate records, joined by “and”; a condition that tells them apart may be missing. Equal values may be shown once. Screen size: about 5,500 compounds; about 2,000 (36%) were called active. Roughly 18% stayed inconclusive and do not appear here. Rule as the data show it: active = normalized growth mostly below about 0.91 (no sharp cut-off); inconclusive = no clear call, values can overlap the other calls; inactive = mostly above about 0.92. The list shows a part of the results.

Assay: chemical genetic growth profiling, strain panel (AID 1159580);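 also: tested at 20 µM; growth read once vehicle control cultures reached saturation at 30 °C; 1 = growth at the plate median or of vehicle wells; lower values mean less growth of the strain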
Conditions: S. cerevisiae deletion strains, growth OD

Measured: normalized growth

NC(Cn1ccc(=O)c(O)c1)C(=O)O (configuration not stated)
inactive: locus YAL013W, strain DEP1, stronger effect = lower value 1.01 | locus YAL021C, strain ccr4, stronger effect = lower value 1 | locus YAL026C, strain drs2, stronger effect = lower value 1.04 | locus YAL030W, strain snc1, stronger effect = lower value 1.01 | locus YBL061C, strain skt5, stronger effect = lower value 1.03 | locus YBR009C, strain hhf1, stronger effect = lower value 0.992 | locus YBR021W, strain FUR4, stronger effect = lower value 1.01 | locus YBR023C, strain chs3, stronger effect = lower value 1.03 | locus YBR171W, strain sec66, stronger effect = lower value 1.03 | locus YBR229C, strain ROT2, stronger effect = lower value 1.02 | locus YBR231C, strain swc5, stronger effect = lower value 1.01 | locus YBR279W, strain paf1, stronger effect = lower value 1.03 | locus YCL011C, strain gbp2, stronger effect = lower value 1.03 | locus YCL016C, strain dcc1, stronger effect = lower value 1.04 | locus YCL029C, strain bik1, stronger effect = lower value 0.98 | locus YCL061C, strain MRC1, stronger effect = lower value 1.01 | locus YCL069W, strain vba3, stronger effect = lower value 1.01 | locus YCR088W, strain abp1, stronger effect = lower value 1.02 | locus YDL005C, strain med2, stronger effect = lower value 1.03 | locus YDL035C, strain GPR1, stronger effect = lower value 1.03 | locus YDL040C, strain nat1, stronger effect = lower value 1.02 | locus YDL074C, strain BRE1, stronger effect = lower value 1.03 | locus YDL101C, strain DUN1, stronger effect = lower value 1.02 | locus YDL134C, strain PPH21, stronger effect = lower value 1.01 | locus YDL185W, strain tfp1, stronger effect = lower value 0.978 | locus YDL192W, strain arf1, stronger effect = lower value 0.994 | locus YDR001C, strain nth1, stronger effect = lower value 1.02 | locus YDR069C, strain doa4, stronger effect = lower value 1.02 | locus YDR101C, strain arx1, stronger effect = lower value 1 | locus YDR137W, strain rgp1, stronger effect = lower value 1.05 | locus YDR150W, strain NUM1, stronger effect = lower value 1.01 | locus YDR159W, strain sac3, stronger effect = lower value 0.943 | locus YDR162C, strain NBP2, stronger effect = lower value 1.02 | locus YDR195W, strain ref2 1.01 | locus YDR297W, strain sur2, stronger effect = lower value 0.998 | locus YDR318W, strain mcm21, stronger effect = lower value 0.992 | locus YDR334W, strain swr1, stronger effect = lower value 1.02 | locus YDR335W, strain msn5, stronger effect = lower value 1.03 | locus YDR388W, stronger effect = lower value 0.993 | locus YDR392W, strain spt3, stronger effect = lower value 0.959 | locus YDR502C, strain sam2, stronger effect = lower value 1.01 | locus YEL003W, strain gim4, stronger effect = lower value 1 | locus YEL037C, strain rad23, stronger effect = lower value 1.02 | locus YEL061C, strain CIN8 (second series), stronger effect = lower value 1.03 | locus YEL061C, strain CIN8, stronger effect = lower value 1.01 | locus YER015W, strain faa2, stronger effect = lower value 1.01 | locus YER016W, strain bim1, stronger effect = lower value 1.05 | locus YER110C, stronger effect = lower value 0.969 | locus YER111C, strain swi4, stronger effect = lower value 1.02 | locus YER155C, strain BEM2 (second series), stronger effect = lower value 1.01 | locus YER155C, strain BEM2, stronger effect = lower value 1.01 | locus YER167W, strain BCK2, stronger effect = lower value 1.03 | locus YFR010W, strain ubp6, stronger effect = lower value 0.994 | locus YGL078C, strain dbp3, stronger effect = lower value 1.01 | locus YGL086W, strain mad1, stronger effect = lower value 1 | locus YGL167C, strain pmr1, stronger effect = lower value 1.02 | locus YGL173C, strain kem1, stronger effect = lower value 1 | locus YGL227W, strain vid30, stronger effect = lower value 1.05 | locus YGL240W, strain doc1, stronger effect = lower value 1 | locus YGL248W, strain PDE1, stronger effect = lower value 1.02 | locus YGL253W, strain hxk2, stronger effect = lower value 1.03 | locus YGR078C, strain PAC10, stronger effect = lower value 1.02 | locus YGR135W, strain pre9, stronger effect = lower value 1.02 | locus YGR229C, strain SMI1, stronger effect = lower value 1.02 | locus YGR252W, strain gcn5, stronger effect = lower value 1.07 | locus YHR013C, strain ard1, stronger effect = lower value 1.05 | locus YHR027C, strain rpn1, stronger effect = lower value 1.02 | locus YHR030C, strain SLT2, stronger effect = lower value 1.01 and 1.02 | locus YHR079C, strain IRE1 (second series), stronger effect = lower value 0.988 | locus YHR079C, strain IRE1, stronger effect = lower value 1.04 | locus YHR094C, strain hxt1, stronger effect = lower value 0.996 | locus YHR129C, strain ARP1, stronger effect = lower value 1.01 | locus YHR142W, strain chs7, stronger effect = lower value 1.03 | locus YHR200W, strain rpn10, stronger effect = lower value 0.991 | locus YIL066C, strain RNR3, stronger effect = lower value 1.02 | locus YIL073C, strain SPO22, stronger effect = lower value 0.978 | locus YIL125W, strain kgd1, stronger effect = lower value 1 | locus YIR030C, strain dcg1, stronger effect = lower value 0.986 | locus YJL092W, strain hpr5, stronger effect = lower value 1.01 | locus YJL095W, strain BCK1 (second series), stronger effect = lower value 1.03 | locus YJL095W, strain BCK1, stronger effect = lower value 1.02 and 1.01 | locus YJL115W, strain asf1, stronger effect = lower value 1.02 | locus YJL129C, strain trk1, stronger effect = lower value 1.03 | locus YJL134W, strain LCB3, stronger effect = lower value 1.01 | locus YJL154C, strain vps35, stronger effect = lower value 1.01 | locus YJL164C, strain tpk1, stronger effect = lower value 0.996 | locus YJL166W, strain qcr8, stronger effect = lower value 1.01 | locus YJL168C, strain set2, stronger effect = lower value 0.99 | locus YJL187C, strain SWE1 (second series), stronger effect = lower value 1.01 | locus YJL187C, strain SWE1, stronger effect = lower value 1.01 | locus YJR043C, strain POL32, stronger effect = lower value 1.01 | locus YJR066W, strain TOR1, stronger effect = lower value 0.98
